In PubChem BioAssay (NCATS):
Results filed as inconclusive are left out. Where a call stands in place of a potency, no number is given. Active and inactive are the calls of the source. Unless noted, calls come from the whole dose curve; as a rule, active = well fitted inhibition curve with a large enough effect; inconclusive = small, poorly fitted or top-dose-only effect; inactive = flat fitted curve, though single readings scatter.

Tests used:
[1] = qHTS drug screen for cell cycle checkpoint inhibitors in PARPi-resistant BRCA-mutant ovarian cancer cell lines. (AID 1963452; calls by dose curve); settings: PEO1/OlaR viability, CellTiter-Glo luminescence, 96 h, stronger effect = lower value
Procedure, shortened: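 PEO1, PEO4 and PEO1/OlaR ovarian cancer cells, 600 per well, exposed 96 h at 37C to a dilution series. Viability read by CellTiter-Glo luminescence, normalized to DMSO and empty wells; activity summarized as Z-AUC.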

[2] = qHTS for identification of novel therapeutic agents for treatment of microphthalmiaassociated transcription factor (MiT) renal cell carcinoma (RCC) (AID 1963991); settings: CellTiter-Glo, 48 h, stronger effect = lower value
Procedure, shortened: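 Three TFE3-fusion RCC cell lines (UOK109, UOK124, UOK145), 500 cells/well, were exposed to the 1912-compound MIPE 4.0 library for 48 hours at 37 C. Viability was read by CellTiter-Glo luminescence, normalised to DMSO (100%) and empty wells (0%), with 11-concentration curve fits.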

[3] = qHTS profiling for inhibitors of Plasmodium falciparum proliferation (AID 504749); note: nearly all actives have a fitted effect of over 60% in size; settings: P. falciparum in erythrocytes, SYBR Green DNA, 72 h, at 28.7 µM (top of the series)
Procedure, shortened: (§1)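 Three-day growth assay of blood-stage parasites in erythrocytes (0.3% parasitemia, 2.5% hematocrit) at 37 C, 5% CO2, quantified by SYBR Green DNA staining after overnight detergent lysis.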

3D7 = experiment: as above; settings: P. falciparum in erythrocytes, SYBR Green DNA, 72 h; series mostly up to 28.7 µM
Procedure, shortened: as §1

7G8 = experiment: as above; settings: P. falciparum in erythrocytes, SYBR Green DNA, 72 h; series mostly up to 28.7 µM
Procedure, shortened: as §1

AA1029 = experiment: as above; settings: P. falciparum in erythrocytes, SYBR Green DNA, 72 h; series mostly up to 28.7 µM
Procedure, shortened: as §1

AS120 = experiment: as above; settings: P. falciparum in erythrocytes, SYBR Green DNA, 72 h; series mostly up to 28.7 µM
Procedure, shortened: as §1

ATS189 = experiment: as above; settings: P. falciparum in erythrocytes, SYBR Green DNA, 72 h; series mostly up to 28.7 µM
Procedure, shortened: as §1

ATS95 = experiment: as above; settings: P. falciparum in erythrocytes, SYBR Green DNA, 72 h; series mostly up to 28.7 µM
Procedure, shortened: as §1

C2A = experiment: as above; settings: P. falciparum in erythrocytes, SYBR Green DNA, 72 h; series mostly up to 28.7 µM
Procedure, shortened: as §1

CP185 = experiment: as above; settings: P. falciparum in erythrocytes, SYBR Green DNA, 72 h; series mostly up to 28.7 µM
Procedure, shortened: as §1

CP191 = experiment: as above; settings: P. falciparum in erythrocytes, SYBR Green DNA, 72 h; series mostly up to 28.7 µM
Procedure, shortened: as §1

CP192 = experiment: as above; settings: P. falciparum in erythrocytes, SYBR Green DNA, 72 h; series mostly up to 28.7 µM
Procedure, shortened: as §1

CP194 = experiment: as above; settings: P. falciparum in erythrocytes, SYBR Green DNA, 72 h; series mostly up to 28.7 µM
Procedure, shortened: as §1

CP201 = experiment: as above; settings: P. falciparum in erythrocytes, SYBR Green DNA, 72 h; series mostly up to 28.7 µM
Procedure, shortened: as §1

CP203 = experiment: as above; settings: P. falciparum in erythrocytes, SYBR Green DNA, 72 h; series mostly up to 28.7 µM
Procedure, shortened: as §1

CP211 = experiment: as above; settings: P. falciparum in erythrocytes, SYBR Green DNA, 72 h; series mostly up to 28.7 µM
Procedure, shortened: as §1

CP215 = experiment: as above; settings: P. falciparum in erythrocytes, SYBR Green DNA, 72 h; series mostly up to 28.7 µM
Procedure, shortened: as §1

CP217 = experiment: as above; settings: P. falciparum in erythrocytes, SYBR Green DNA, 72 h; series mostly up to 28.7 µM
Procedure, shortened: as §1

[4] = measured here: PEO1 parental Z-AUC
[5] = TFE3-RCC UOK109 viability, measured here: UOK109 Z-AUC
[6] = TFE3-RCC viability, measured here: UOK124 Z-AUC
[7] = TFE3-RCC viability, measured here: UOK145 Z-AUC

With CO[C@@H]1[C@@H](OC(N)=O)[C@@H](O)[C@H](Oc2ccc3c(O)c(NC(=O)c4ccc(O)c(CC=C(C)C)c4)c(=O)oc3c2C)OC1(C)C the Z-AUC [1] was -0.0911 (inactive), the Z-AUC [1, 4] was 0.276 and the Z-AUC ([1]; measured here: PEO4 Z-AUC) was 0.63. The z-score [2, 5] was 0.755, the z-score [2, 6] was 0.269 and the z-score [2, 7] was 0.567.

For O=C(O)CSCC(=O)NC1CCSC1=O (configuration not stated), the Z-AUC [1] was -0.00872 (inactive), the Z-AUC [1, 4] was 0.644 and the Z-AUC ([1]; measured here: PEO4 Z-AUC) was 0.13. It also gave a z-score [2, 5] of 0.815, a z-score [2, 6] of 0.223 and a z-score [2, 7] of 1.5.

For CCCc1cc(C(N)=S)ccn1, the Z-AUC [1] was 1.52 (inactive), the Z-AUC [1, 4] was 1.53 and the Z-AUC ([1]; measured here: PEO4 Z-AUC) was 1.99. For the same compound, the z-score [2, 5] was 1.43, the z-score [2, 6] was 0.537 and the z-score [2, 7] was 0.979. The activity, negative = inhibition ([3]; parasite line A) was 2.28% (inactive), the activity, negative = inhibition ([3]; parasite line B) was 5.15% (inactive) and the Potency (3D7) was “inactive”. The Potency (7G8) was “inactive”, the Potency (AA1029) was “inactive” and the Potency (AS120) was “inactive”. For the same compound, the Potency (ATS189) was “inactive”, the Potency (ATS95) was “inactive” and the Potency (C2A) was “inactive”. For the same compound, the Potency (CP185) was “inactive”, the Potency (CP191) was “inactive” and the Potency (CP192) was “inactive”. The Potency (CP194) was “inactive”, the Potency (CP201) was “inactive” and the Potency (CP203) was “inactive”. The Potency (CP211) was “inactive”, the Potency (CP215) was “inactive” and the Potency (CP217) was “inactive”.

In the case of CCN[C@H]1C[C@H](C)S(=O)(=O)c2sc(S(N)(=O)=O)cc21, the Z-AUC [1] is reported as 1.11 (inactive), the Z-AUC [1, 4] is reported as 0.588 and the Z-AUC ([1]; measured here: PEO4 Z-AUC) is reported as 0.622. It also gave a z-score [2, 5] of 0.833, a z-score [2, 6] of 0.48 and a z-score [2, 7] of 0.605.

For CN(Cc1cc(Br)cc(Br)c1N)C1CCCCC1, the Z-AUC [1] was 1.09 (inactive), the Z-AUC [1, 4] was 1.12 and the Z-AUC ([1]; measured here: PEO4 Z-AUC) was 1.04. The z-score [2, 5] was 1.13, the z-score [2, 6] was 0.389 and the z-score [2, 7] was 1.53. For the same compound, the activity, negative = inhibition ([3]; parasite line A) was -5.78% (inactive), the activity, negative = inhibition ([3]; parasite line B) was -15.1% (inactive) and the Potency (AA1029) was “inactive”. The Potency (AS120) was “inactive”, the Potency (ATS189) was “inactive” and the Potency (C2A) was “inactive”. For the same compound, the Potency (CP185) was “inactive”, the Potency (CP191) was “inactive” and the Potency (CP192) was “inactive”. For the same compound, the Potency (CP194) was “inactive”, the Potency (CP201) was “inactive” and the Potency (CP203) was “inactive”. For the same compound, the Potency (CP211) was “inactive”, the Potency (CP215) was “inactive” and the Potency (CP217) was “inactive”.

With CN(CCOc1ccc(CC2SC(=O)NC2=O)cc1)c1ccccn1 (configuration not stated) the Z-AUC [1] was 0.844 (inactive), the Z-AUC [1, 4] was 0.498 and the Z-AUC ([1]; measured here: PEO4 Z-AUC) was 0.826. It also gave a z-score [2, 5] of 1.36, a z-score [2, 6] of 0.588 and a z-score [2, 7] of 0.764. For the same compound, the activity, negative = inhibition ([3]; parasite line A) was -1.7% (inactive), the activity, negative = inhibition ([3]; parasite line B) was -10% (inactive) and the Potency (3D7) was “inactive”. For the same compound, the Potency (7G8) was “inactive”, the Potency (AA1029) was “inactive” and the Potency (AS120) was “inactive”. The Potency (ATS189) was “inactive”, the Potency (ATS95) was “inactive” and the Potency (C2A) was “inactive”. The Potency (CP185) was “inactive”, the Potency (CP191) was “inactive” and the Potency (CP192) was “inactive”. For the same compound, the Potency (CP194) was “inactive”, the Potency (CP201) was “inactive” and the Potency (CP203) was “inactive”. The Potency (CP211) was “inactive”, the Potency (CP215) was “inactive” and the Potency (CP217) was “inactive”.
